Experiment [1] in a line: inhibitors of TNFa-induced NFkB p65 translocation, primary screen, imaging, HUVEC, MLSMR starter and 10KST1 sets (AID 438;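 active means inhibition above 20% together with a positive visual image hit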;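 further: compound added about 3h40 before a 20 min TNFalpha stimulation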;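 on inhibition: signal is the nuclear over cytoplasmic p65 intensity ratio per well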). Conditions: HUVEC TNFa-induced p65 nuclear translocation; cell count: measured here: nuclei count (cytotoxicity indicator), at 2.08 µM; inhibition: at 2 µM, stronger effect = higher value, 0% TNFa-plus-vehicle, 100% no-TNFa wells.
Experiment [2] is described as follows: reduction of polyQ htt aggregates in cells – imaging, exon1htt(103Q)mCFP cells, high-content imaging, primary screen (AID 483;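 active means visual image review flags a hit and inhibition of aggregation exceeds 20%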;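 further: compound exposure lasted 3 days before fixation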;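 on nuclei count: percent of the per-plate median nuclei count of sample wells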). The settings on record: exon1htt(103Q)mCFP cell line, aggregate imaging, at 2 µM; inhibition of aggregation: stronger effect = higher value; nuclei count: measured here: cell count, toxicity.
Experiment [3] in a line: endothelial E-selectin expression blockers – imaging, HUVEC, immunofluorescence, MLSMR starter and 10KST1 sets, primary screen (AID 487;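 active means visually confirmed hit in the image check and inhibition above 20%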;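 on inhibition: signal is fraction of cell area covered by stained E-selectin grains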;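 on nuclei count: 100% = median nuclei count of all wells on the same plate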). Conditions: HUVEC TNFalpha-induced E-selectin immunofluorescence imaging, at 2 µM; inhibition: stronger effect = higher value; nuclei count: measured here: cell number, toxicity.
Experiment [4] addresses Voltage-gated potassium channel subunit beta-2 (Rattus norvegicus) (UniProt P62483). Kind of experiment: inhibitors of rat Kvbeta2 reductase activity – biochemical, NADPH fluorescence, primary screen (AID 622;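 active means fluorescence slope higher than the sample average by over 3 SD, cut at about -0.22 in these data, passing the limit was not always enough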;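 further: slope of raw intensity against log time taken from 70 to 1610 s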). Conditions: recombinant KvBeta, 4-cyanobenzaldehyde reduction, at 10 µM, stronger effect = higher value.
The target is the same in experiment [5]. Kind of experiment: enhancers of rat Kvbeta2 NADPH turnover – biochemical, NADPH fluorescence, primary screen (AID 623;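 active means NADPH fluorescence slope more negative than the mean of all samples by about 3 SD, 99.7% confidence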;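 further: fluorescence intensity change per second fitted from 20 to 320 s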). The settings on record: Recombinant KvBeta, NADPH fluorescence decrease slope, 10 min; at 10 µM; stronger effect = lower value.
Experiment [6] deals with Alpha-2C adrenergic receptor (Homo sapiens) (UniProt P18825). Kind of experiment: compounds altering alpha2C-coupled GIRK flux – cell-based, HEK293 alpha2C/GIRK1/2, thallium flux, primary screen (AID 624;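 active means fluorescence slope after compound addition differing from the mean of all screened samples at 99.7% confidence, in either direction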;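 further: slope of fluorescence ratio to pre-addition baseline per second over 15 to 24 s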). The settings on record: thallium flux BTC fluorescence, at 10 µM, actives lie on both sides.
Chain of Alpha-2C adrenergic receptor (Homo sapiens) (P18825 whole entry, looked up): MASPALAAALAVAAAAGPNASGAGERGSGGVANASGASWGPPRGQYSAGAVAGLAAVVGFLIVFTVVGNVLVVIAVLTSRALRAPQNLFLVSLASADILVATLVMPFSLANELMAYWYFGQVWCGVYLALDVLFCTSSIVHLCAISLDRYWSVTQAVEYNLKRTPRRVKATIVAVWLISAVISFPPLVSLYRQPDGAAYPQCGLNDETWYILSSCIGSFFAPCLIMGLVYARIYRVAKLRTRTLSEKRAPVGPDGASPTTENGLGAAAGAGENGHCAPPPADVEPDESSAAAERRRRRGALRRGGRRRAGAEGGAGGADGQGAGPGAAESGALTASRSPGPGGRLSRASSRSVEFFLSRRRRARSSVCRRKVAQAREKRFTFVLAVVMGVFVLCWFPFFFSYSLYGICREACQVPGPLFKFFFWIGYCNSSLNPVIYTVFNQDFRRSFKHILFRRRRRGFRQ
Experiment [7] is described as follows: blockers of RIG-like receptor reporter activation – cell-based, Sendai virus stimulus, luciferase, 10K MLSCN set, TLR/RLR signaling modifier project, primary screen (AID 602276;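 active means inhibition at or above 50% at 10 µM; inactive means inhibition below 50%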;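 further: firefly luciferase from ISG56 promoter only with Renilla not read in this screen; 0% = Sendai virus plus DMSO and 100% = medium plus DMSO without virus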). Conditions: HEK293 RL24 IRF3 luciferase reporter, at 10 µM, stronger effect = higher value.
Experiment [8] can be described thus: TLR3 IRF3 reporter activation blockers – cell-based, poly I:C stimulus, luciferase, 10K MLSCN set, primary screen (AID 602277). Conditions: HEK293-TLR3 RL24 IRF3 luciferase reporter, at 10 µM, stronger effect = higher value.

Activity calls are given as the source filed them.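 How the source made its calls, unless noted: active means inhibition of the reporter signal at or above 50%; inactive means inhibition below 50%.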

Chain of Voltage-gated potassium channel subunit beta-2 (Rattus norvegicus) (P62483 whole entry, looked up): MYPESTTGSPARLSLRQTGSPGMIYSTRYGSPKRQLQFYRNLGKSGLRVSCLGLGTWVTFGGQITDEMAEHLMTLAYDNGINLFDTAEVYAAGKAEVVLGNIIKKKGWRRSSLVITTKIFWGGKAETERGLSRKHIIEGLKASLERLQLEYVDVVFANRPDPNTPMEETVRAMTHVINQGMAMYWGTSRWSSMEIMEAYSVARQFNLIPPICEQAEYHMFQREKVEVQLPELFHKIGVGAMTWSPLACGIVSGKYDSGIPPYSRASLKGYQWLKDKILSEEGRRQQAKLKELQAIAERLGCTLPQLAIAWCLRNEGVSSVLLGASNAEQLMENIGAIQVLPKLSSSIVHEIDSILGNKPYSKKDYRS

With `Cc1cccc(C2c3c(n(C)c(=O)n(C)c3=O)N=C3c4ccccc4C(=O)C32)c1` (stereo not given), the cell count in experiment [1] worked out at 323. Moreover, the inhibition in experiment [1] was -5.6% (inactive); in experiment [3], -348% (inactive); in experiment [7], 16% (inactive); in experiment [8], 3.75% (inactive). Besides, the inhibition of aggregation in experiment [2] is 6.9% (inactive). Further, the nuclei count was 102% in experiment [2] and 113% in experiment [3]. The fluorescence slope in experiment [4] was -0.383 (inactive). Also, the NADPH fluorescence slope in experiment [5] is 2.2e-05 (inactive). The slope in experiment [6] is 0.00343 (inactive).

Regarding `CC(=O)NC(C)c1nc2ccccc2n1C(C)C` (stereo not given), the cell count in experiment [1] amounted to 588. Moreover, the inhibition was 11.5% (inactive) in experiment [1], -50.6% (inactive) in experiment [3], 14.5% (inactive) in experiment [7] and 42.2% (inactive) in experiment [8]. Besides, the inhibition of aggregation in experiment [2] was -2.2% (inactive). Also, the nuclei count in experiment [2] was 98.7%; in experiment [3], 121%. Further, the fluorescence slope in experiment [4] is -0.551 (inactive). In addition, in experiment [5], the NADPH fluorescence slope is -2.4e-05 (inactive). Moreover, the slope in experiment [6] is 0.00604 (inactive).

Take `COc1ccc(-c2cc(O)cc(O)c2)cc1`: in experiment [1], the cell count amounted to 397. The inhibition in experiment [1] was -10.3% (inactive); in experiment [3] it was -25% (inactive); in experiment [7] it was -15.5% (inactive); in experiment [8] it was -88.2% (inactive). For the same compound, in experiment [2], the inhibition of aggregation was -11% (inactive). The nuclei count amounted to 103% in experiment [2] and 98.8% in experiment [3]. Further, the fluorescence slope in experiment [4] was -0.49 (inactive). Also, the NADPH fluorescence slope in experiment [5] is -7.1e-05 (inactive). The slope in experiment [6] is 0.00555 (inactive).

For `Cc1cc(NC(=O)COc2cccc(C)c2C)no1`, the cell count in experiment [1] turned out to be 684. Besides, the inhibition was 6.5% (inactive) in experiment [1], -16.6% (inactive) in experiment [3], -0.401% (inactive) in experiment [7] and 0.183% (inactive) in experiment [8]. In addition, in experiment [2], the inhibition of aggregation was -9.8% (inactive). The values for the nuclei count in experiment [2] and in experiment [3] were 104% and 121%, respectively. Moreover, the fluorescence slope in experiment [4] is -0.549 (inactive). For the same compound, the NADPH fluorescence slope in experiment [5] was -2.5e-05 (inactive). In addition, in experiment [6], the slope was 0.00696 (inactive).

On to `O=C(CC(=O)c1cc(Cl)ccc1O)c1ccccc1`, for which the cell count in experiment [1] came to 435. Moreover, the inhibition is 3.8% (inactive) in experiment [1], -68.1% (inactive) in experiment [3], -30.5% (inactive) in experiment [7] and -67.7% (inactive) in experiment [8]. The inhibition of aggregation in experiment [2] was -1.9% (inactive). In addition, the nuclei count in experiment [2] turned out to be 99.3%; in experiment [3], 126%. Besides, the fluorescence slope in experiment [4] was -0.41 (inactive). In addition, the NADPH fluorescence slope in experiment [5] was 2.8e-05 (inactive). Further, the slope in experiment [6] is 0.00798 (inactive).

As for `CCOC(=O)N1CCN(S(=O)(=O)c2ccc(OCC)c(C)c2)CC1`, the cell count in experiment [1] is 604. Further, the inhibition in experiment [1] is -11.1% (inactive); in experiment [3], 8.2% (inactive); in experiment [7] it was 0.885% (inactive); in experiment [8], 11.9% (inactive). Besides, the inhibition of aggregation in experiment [2] was -7.7% (inactive). Besides, the nuclei count in experiment [2] was found to be 106%; in experiment [3], 102%. Also, the fluorescence slope in experiment [4] is -0.625 (inactive). Moreover, in experiment [5], the NADPH fluorescence slope is -3.8e-06 (inactive). Moreover, the slope in experiment [6] is 0.00615 (inactive).

In the case of `CC1CCCCC1NC(=O)C1CCN(C(=O)NC2CCCCC2)CC1` (stereo not given), the cell count in experiment [1] was 172. Further, the inhibition in experiment [1] was -4.9% (inactive); in experiment [3], 2.1% (inactive); in experiment [7], 13.5% (inactive); in experiment [8] it was 28.2% (inactive). In experiment [2], the inhibition of aggregation was 20.6% (inactive). The figures for the nuclei count in experiment [2] and in experiment [3] were 71.9% and 79.8%, respectively. Also, in experiment [4], the fluorescence slope is -0.448 (inactive). Also, in experiment [5], the NADPH fluorescence slope is -4.6e-05 (inactive). For the same compound, the slope in experiment [6] is 0.00366 (inactive).

On to `O=C(Nc1nc(-c2ccncc2)cs1)C1COc2ccccc2O1` (stereo not given), for which, in experiment [1], the cell count is 646. Further, the inhibition is -4.9% (inactive) in experiment [1], -28.4% (inactive) in experiment [3], -5.76% (inactive) in experiment [7] and -29.4% (inactive) in experiment [8]. For the same compound, the inhibition of aggregation in experiment [2] was -3.1% (inactive). Further, the nuclei count in experiment [2] is 118%; in experiment [3], 119%. For the same compound, the fluorescence slope in experiment [4] was -0.608 (inactive). The NADPH fluorescence slope in experiment [5] is -3.7e-05 (inactive). The slope in experiment [6] was 0.00702 (inactive).

For the compound `CC(=O)Nc1ccc(S(=O)(=O)NCC(C)NS(=O)(=O)c2ccc(NC(C)=O)cc2)cc1` (stereo not given), in experiment [1], the cell count stood at 572. The inhibition was -9.7% (inactive) in experiment [1], -204% (inactive) in experiment [3], -11.9% (inactive) in experiment [7] and -13.4% (inactive) in experiment [8]. Moreover, the inhibition of aggregation in experiment [2] was 18.1% (inactive). In addition, the values for the nuclei count in experiment [2] and in experiment [3] were 76% and 95.1%, respectively. Moreover, the fluorescence slope in experiment [4] was -0.442 (inactive). The NADPH fluorescence slope in experiment [5] was 4.4e-05 (inactive). Also, in experiment [6], the slope is 0.0079 (inactive).

Regarding `CN(C)c1nc(SCCOC(=O)c2ccccc2)nc(N(C)C)n1`, the cell count in experiment [1] was found to be 775. The inhibition in experiment [1] is -4.7% (inactive); in experiment [3], -45.1% (inactive); in experiment [7] it was 8.47% (inactive); in experiment [8], 11.2% (inactive). Further, the inhibition of aggregation in experiment [2] is -21.8% (inactive). Besides, the results for the nuclei count in experiment [2] and in experiment [3] were 118% and 102%, respectively. In addition, the fluorescence slope in experiment [4] is -0.385 (inactive). Further, the NADPH fluorescence slope in experiment [5] is 2.1e-06 (inactive). Besides, in experiment [6], the slope was 0.00433 (inactive).

(Values after PubChem BioAssay.)
